Among the data in PubChem BioAssay (EPA / NIEHS) are outcome values, retold here.

Each structure is given as a SMILES string. Records with an inconclusive call do not appear. Activity calls are given as the source filed them. How the source made its calls: active means hit-call score of the fitted dose curve at least 0.9, where 1 is the maximum; inconclusive means response in the unintended direction; inactive means score below 0.9.

This assay is described as follows: CLD_ACTIN_24hr: CellzDirect (CLD) Gene Expression Assay for Baseline Control (Actin) at 24 hours (AID 2283670). The protocol: CLD_24hr is a cell-based, multiplexed-readout assay that uses hepatocyte, a human liver primary cell, with measurements taken at 24 hours after chemical dosing in a 96-well plate.CLD_ACTIN_24hr is one of 16 assay component(s) measured or calculated from the CLD_24hr assay. It is designed to make measurements of mRNA induction, a form of inducible reporter, as detected with chemiluminescence signals by Quantitative Nuclease Protection Assay (qNPA) technology.Data from the assay component CLD_ACTIN_24hr was analyzed at the endpoint, CLD_ACTIN_24hr, in the positive analysis fitting direction relative to DMSO as the negative control and baseline of activity. Using a type of inducible reporter, gain-of-signal activity can be used to understand changes in the reporter gene as they relate to the gene ACTA1. Furthermore, this assay endpoint can be referred to as a secondary readout, because this assay has produced multiple assay endpoints where this one serves a background control function. To generalize the intended target to other relatable targets, this assay endpoint is annotated to the background measurement intended target family, where subfamily is baseline control.
Human hepatocyte cultures were treated daily for two consecutive days with fresh dosing solutions containing appropriate concentrations of the 320 ToxCast chemicals (chemical identities were blinded to CellzDirect and other ToxCast collaborators), vehicle control (0.2% DMSO), and positive control inducers as summarized in Table 1. Due to the large number of treatment groups and chemicals examined, the ToxCast chemicals were divided into two groups (spanning two independent cultures of hepatocytes from separate donor preparations (Hu778: ToxCast plates 1 and 2; Hu776: ToxCast plates 3 and 4). Each preparation of human hepatocyte cultures was treated with respective vehicle control, medium only control, set of six positive controls/reference chemicals for the five hepatic receptor pathways, and a subset of eight of the ToxCast chemicals (indoxacarb, pyrithiobac-sodium, norflurazon, cyhalofop-butyl, methomyl, thiram, acetochlor, and propiconazole). These replicate data, coupled with internal replicates designed within the blinded ToxCast chemical library, provided additional data to evaluate interindividual differences between hepatocyte preparations and their potential impact on chemical profiles.Cell morphology and integrity were evaluated using phase-contrast microscopy as an indicator of hepatocyte cell health (Tyson & Green, 1987). Cultures for each treatment group (i.e., media, vehicle [0.2% DMSO], positive control inducers [multiple concentrations], and the ToxCast chemicals [multiple concentrations]) were observed and cell morphology was assessed relative to vehicle control cultures at each harvest time point (0, 6, 24, or 48 h). […] Images were evaluated at the conclusion of the study to assess changes in cell integrity and account for the effects of chemical exposure on uncharacteristic changes in concentration-dependent gene expression profiles. The results from these determinations of apparent cytotoxicity were annotated (yes/no) alongside the corresponding qNPA data for reference.At the conclusion of each treatment period, hepatocyte cultures (96-well) were washed with 1 volume of HBSS, lysed by addition of 25 ul ArrayPlate lysis buffer (HTG, Tucson, AZ), and 70 ul/well of Denaturation Oil, denatured by incubation at 95C for 10 min, and frozen at approximately -70C until analysis by nuclease protection assay (qNPA) (Roberts et al., 2007). For qNPA analysis, cell lysates were thawed at 50C for approximately 30 min, qNPA probes were added, and samples were incubated at 95C for 10 min to begin the detection process by denaturing the target RNA, dissociating the duplexes and secondary structure hybridization. At the conclusion of the hybridization period, S1 nuclease reagent was added to each sample to digest all nonprotected nucleotides at 50C for 60-90 min. […]
For the compound `COC(=O)N(OC)c1ccccc1COc1ccn(-c2ccc(Cl)cc2)n1`, the call was inactive.

`CC(C)C1(C)N=C(c2nc3ccccc3cc2C(=O)O)NC1=O` (stereo unspecified): the call was inactive.

With `COC(=O)c1ccccc1C(=O)OC`, the result was inactive.

Regarding `COc1cnc(OC)n2nc(NS(=O)(=O)c3c(OCC(F)F)cccc3C(F)(F)F)nc12`, the result was inactive.

Turning to `N#Cc1nn(-c2c(Cl)cc(C(F)(F)F)cc2Cl)c(N)c1S(=O)C(F)(F)F` (stereo unspecified), the call was inactive.

For `N#Cc1cc(Br)c(O)c(Br)c1`, the outcome was inactive.

As for `CNC(=O)ON=CC(C)(C)SC`, the result was inactive.

Turning to `CCCC1COC(Cn2cncn2)(c2ccc(Cl)cc2Cl)O1` (stereo unspecified), the call was inactive.

Consider `CC(C)(C)c1ccc(CSc2cnn(C(C)(C)C)c(=O)c2Cl)cc1`, for which the compound was classed as inactive.

For the compound `Cc1c(F)c(F)c(COC(=O)C2C(/C=C(\Cl)C(F)(F)F)C2(C)C)c(F)c1F` (stereo unspecified), the compound was classed as inactive.

For the compound `CCNc1nc(Cl)nc(NCC)n1`, the outcome was inactive.

In the case of `COC(=O)C=C(C)OP(=O)(OC)OC`, the result was inactive.

Consider `CCCCOC(=O)c1ccccc1C(=O)OCCCC`, for which the call was inactive.

In the case of `COC(=O)C(C)Oc1ccc(Oc2ccc(Cl)cc2Cl)cc1` (stereo unspecified), the compound was called inactive.

In the case of `C=CC1(C)OC(=O)N(c2cc(Cl)cc(Cl)c2)C1=O` (stereo unspecified), the compound was classed as inactive.

Regarding `CC(Oc1ccc(Cl)cc1Cl)C(=O)O` (stereo unspecified), the compound was called inactive.

As for `CN(C)C(=S)SSC(=S)N(C)C`, the call was inactive.

With `CNC(=S)S`, the compound was called inactive.

Regarding `CCCCNC(=O)n1c(NC(=O)OC)nc2ccccc21`, the compound was classed as inactive.

As for `COc1nc(NC(C)C)nc(NC(C)C)n1`, the outcome was inactive.

On to `CCCCNC(=O)OCC#CI`, for which the call was inactive.

As for `CCNc1nc(Cl)nc(NC(C)C)n1`, the outcome was inactive.

Turning to `CCCCC(CC)COC(=O)c1ccccc1C(=O)OCC(CC)CCCC` (stereo unspecified), the result was inactive.

As to `COc1nc(C)nc(NC(=O)NS(=O)(=O)c2ccccc2Cl)n1`, the call was inactive.

In the case of `CS/C(C)=N/OC(=O)N(C)SN(C)C(=O)O/N=C(\C)SC`, the compound was classed as inactive.

Turning to `N#CC(CCc1ccc(Cl)cc1)(Cn1cncn1)c1ccccc1` (stereo unspecified), the call was inactive.

As to `CCc1nn(C)c(C(=O)NCc2ccc(C(C)(C)C)cc2)c1Cl`, the outcome was inactive.

In the case of `Oc1ccccc1-c1ccccc1`, the compound was classed as inactive.

`Cc1ccc(-c2c(Cl)nc(C#N)n2S(=O)(=O)N(C)C)cc1`: the result was inactive.

Take `C=CCC1=C(C)C(OC(=O)C2C(C=C(C)C)C2(C)C)CC1=O` (stereo unspecified): the result was inactive.

Turning to `OC(c1ccc(Cl)cc1)(c1cncnc1)c1ccccc1Cl` (stereo unspecified), the compound was called inactive.
